The full list was thinned out, with hits kept by preference.
ST2 IL33 inh: blocks human ST2 binding to IL-33. Q01638. AlphaLISA ST2-Fc/biotin-IL-33 interaction, 1 h. inhibition, % for hits at 17 µM. 2.3% of 78,000 active. AID 1259354; in the data active means inhibition above about 30%
Target sequence (Q01638 whole entry, looked up): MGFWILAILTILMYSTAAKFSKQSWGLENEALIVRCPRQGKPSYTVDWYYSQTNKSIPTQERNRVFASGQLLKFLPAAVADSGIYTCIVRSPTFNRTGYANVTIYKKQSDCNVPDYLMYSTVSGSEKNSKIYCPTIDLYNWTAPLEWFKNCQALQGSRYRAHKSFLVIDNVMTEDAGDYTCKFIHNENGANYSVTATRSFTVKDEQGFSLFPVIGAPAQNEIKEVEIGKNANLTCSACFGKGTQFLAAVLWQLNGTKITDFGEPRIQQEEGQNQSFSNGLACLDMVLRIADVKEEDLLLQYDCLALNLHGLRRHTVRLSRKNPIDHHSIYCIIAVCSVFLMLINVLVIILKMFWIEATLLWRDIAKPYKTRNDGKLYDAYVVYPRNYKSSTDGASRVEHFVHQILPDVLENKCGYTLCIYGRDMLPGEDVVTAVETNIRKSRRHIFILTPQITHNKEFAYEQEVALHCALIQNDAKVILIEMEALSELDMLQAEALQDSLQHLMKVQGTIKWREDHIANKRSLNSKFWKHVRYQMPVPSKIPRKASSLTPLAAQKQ
Starred values were filed as active, the others as inactive; i = inactive.

SMILES	ST2 IL33 inh
Cc1ccc(-n2nc3c(c2NC(=O)c2ccc(S(=O)(=O)N(C)C)cc2)CS(=O)C3)cc1 (configuration not stated)	i
CCOC(=O)c1sc(NC(=O)c2cc3ccccc3oc2=O)c(C#N)c1C	i
O=C(c1ccc2c(c1)N(Cc1cccc(Cl)c1)C(=O)CS2)N1CCC2(CC1)OCCO2	i
COc1ccccc1N=C1C(=O)Nc2ccccc21	i
CN(C)CCN(C)[C@@H]1[C@H](O)[C@H](CO)O[C@@H]1CNC1CCN(C)CC1	i
CNC(=O)CN(C1CCCCC1)S(=O)(=O)c1ccccc1	i
COc1ccc(OC)c(Nc2ncnc3c2cnn3-c2ccc(Cl)cc2)c1	i
COc1cc(/C=C2/SC(N3CCC(C)CC3)=NC2=O)cc(OC)c1OC	i
N#Cc1c(NC(NC(=O)c2cccs2)C(Cl)(Cl)Cl)sc2c1CCCC2 (configuration not stated)	i
N#CC1=C(N)Oc2cc(N)ccc2C1c1cccc(I)c1 (configuration not stated)	i
COc1ccccc1/C=C/C1=NC(=C\c2cc(Br)cs2)/C(=O)O1	i
COc1ccc(C=Nc2cc(Cl)c(N)c(Cl)c2)cc1	85%*
COc1cc(Br)c(Br)c(C=Nc2c(C)cccc2O)c1O	i
CCOC(=O)c1ccc(Nc2nc(CC(C)=O)ns2)cc1	i
COc1ccc(/C=C(\C)c2nc(C)c(-c3ccccc3)c(=O)[nH]2)cc1	i
COc1ccccc1NC1=CC(=NS(=O)(=O)c2ccc(F)cc2)c2ccccc2C1=O	95%*
COc1ccc(C(=O)Nc2ccc(Cl)cc2C)cc1[N+](=O)[O-]	i
O=C(NC1CCCCCCC1)C1c2ccccc2C(=O)N1CCCN1CCOCC1 (configuration not stated)	i
FC(F)(F)c1cccc(CCC2CCCNC2)c1 (configuration not stated)	i
CCN1/C(=c2/sc3nc4ccccc4n3c2=O)Sc2ccc(OC)cc21	i
Cc1ccc(Nc2cc(C)nc(Nc3ccc(NC(=O)C(C)(C)C)cc3)n2)cc1	33%*
Cc1c(Cl)cccc1N1C(=O)CSC1c1ccc([N+](=O)[O-])cc1 (configuration not stated)	i
CC(=O)Nc1ccc(NC(=O)Nc2ccccc2)cc1	i
CCC(Cn1ccnc1)NC(=O)C1=NNC(=O)CC1 (configuration not stated)	i
CN(C)C(=O)c1ccc2c(c1)NC(=O)C1CCCCN21 (configuration not stated)	i
SMILES	ST2 IL33 inh
O=C1CN(C(=O)c2ccccc2)C(=O)CN1C(=O)c1ccccc1	i
Cc1ccc(NC(=O)Cn2c(-c3ccc4c(c3)OCO4)cn(-c3ccccc3)c2=O)cc1	31%*
Cc1ccc(-n2c(SCC(=O)NCCc3ccccc3)nc3c(c2=O)SCC3)cc1	31%*
CCOc1ccc2nc(N=Cc3nc(-c4ccc(Br)cc4)oc3O)sc2c1	i
Cc1c(C(=O)N2CCCC(N3CCc4ccccc4C3)C2)cnc2ccnn12 (configuration not stated)	i
CCN1C(C(=O)c2ccccc2)=C(Nc2ccccc2C)c2ccccc2S1(=O)=O	31%*
CCN(CC)CCCNC(=O)C1CCN(c2ccc(-c3cccs3)nn2)CC1	i
N#C/C(=C\c1cccc([N+](=O)[O-])c1)c1nc(-c2ccc3c(c2)OCO3)cs1	i
CCOCCCNCc1cc(OC)ccc1OC	i
Cc1nc2ccc(NC(=O)N3CCN(c4ccccc4)CC3)cc2nc1C	i
COc1cc(/C=C2\SC(c3ccccc3)=NC2=O)cc(Br)c1O	40%*
COc1cc(/C=C2\C(=O)N(c3ccc(C(=O)O)cc3)N=C2C)cc(Cl)c1O	i
CCSCCOC(=O)C1=C(C)NC2=C(C(=O)CCC2)C1c1cccc(Br)c1 (configuration not stated)	i
NCCCCCC(=O)O	i
CC(C)(C)C(=O)Nc1c(-c2ccc(F)cc2)nc2ccccn12	i
CCn1cc(C=C2C(=O)OC(C)(C(C)(C)C)OC2=O)c2ccccc21 (configuration not stated)	44%*
COc1ccc(-n2c(=O)[nH]c3cc(C(=O)O)ccc3c2=O)cc1OC	i
COc1ccccc1/C=C/C1=NC(=C\c2cccc(Cl)c2Cl)/C(=O)O1	i
O=C(NC1CCCN(c2ncccn2)C1)c1c(F)cccc1Cl (configuration not stated)	i
CCOc1ccc(N2CC(NC(=O)Cc3cccs3)CC2=O)cc1 (configuration not stated)	i
COc1ccc(-c2cc(C[C@H]3CNCC[C@H]3CC(=O)N3CCN(c4ccccc4)CC3)no2)cc1	i
O=C(CCC1CCCN(Cc2cccn2-c2cccnc2)C1)N1CCOCC1 (configuration not stated)	i
O=C(c1cc(-n2cccc2)ccc1O)N1CCC2(CCOCC2)CC1	i
Cc1cccnc1CN1CCN(S(=O)(=O)NCc2ccccc2)CC1	i
O=C(O)CN1C(=O)S/C(=C\c2ccco2)C1=O	74%*
SMILES	ST2 IL33 inh
Cc1cc(Br)ccc1OCCCCN1CCN(C)CC1	i
O=S(=O)(c1ccc(F)cc1)N1CCSC1c1ccccc1 (configuration not stated)	i
COc1ccc(OC)c(/C=C2/SC(=Nc3ccc(C)cc3)NC2=O)c1	i
CC(C)NC(=O)c1ccc(C2SCC(=O)N2CCc2ccccc2)cc1 (configuration not stated)	i
CCn1c(C(=O)O)c(CC(=O)N2CCN(c3ccccc3)CC2)c2ccccc21	i
Cc1ccc(N2C(=O)C(N3C(=O)c4cccc([N+](=O)[O-])c4C3=O)C2c2cccs2)cc1Cl (configuration not stated)	i
COc1cc(CN2CCN(Cc3ccccc3)CC2)cc(OC)c1OC	i
N#Cc1c(N)nc2c(c1-c1ccccc1Cl)CCCCC2	i
CC(C)N1CCC[C@H]1c1nc(-c2ccc(-n3ccnc3)nc2)no1	35%*
COCCOc1ccc(C(=O)N[C@@H]2CN(C(=O)NCc3ccccc3)CCC[C@H]2O)cc1	i
Cn1c(=O)c2nc(-c3ccc(Cl)c(Cl)c3)oc2c2ccccc21	i
COC(CN(C(C)=O)C1CCCc2c1[nH]c1ccc(C)cc21)OC (configuration not stated)	i
O=c1oc(-c2ccccc2[N+](=O)[O-])nc2ccc(I)cc12	i
CCN1CCN(C(c2cccs2)C(C)NS(=O)(=O)c2ccc(Cl)cc2)CC1 (configuration not stated)	i
O=[N+]([O-])c1cc([N+](=O)[O-])c2c(OCc3ccccc3)nsc2c1	43%*
COc1ccc(CNc2oc(COc3ccc(OC)cc3)nc2C#N)cc1	i
CN(CC1Cc2ccccc2O1)c1nccc(N2CCC(O)CC2)n1 (configuration not stated)	i
CN(C)CCNC(=O)C1(O)c2ccccc2NC(=O)N1c1ccccc1 (configuration not stated)	i
Cc1[nH]n(-c2ccccc2)c(=O)c1C(c1ccco1)c1c(C)[nH]n(-c2ccccc2)c1=O	51%*
Cc1cc(Nc2ccccc2)nc(Nc2ccc(NC(=O)c3cccc(Br)c3)cc2)n1	i
COc1cccc(NC(=O)N[C@H]2C[C@@H](c3nc(-c4ccccc4)no3)N(C)C2)c1	i
CC(C)c1ccccc1NS(=O)(=O)c1ccc(F)cc1	i
COc1ccc(NS(=O)(=O)c2ccc(NC(=O)COc3ccc([N+](=O)[O-])cc3)cc2)cc1	i
N=C1S/C(=C\c2ccc(N3CCOCC3)cc2)C(=O)N1c1ccc(Br)cc1	32%*
